Paper PMC7862700, “An all-to-all approach to the identification of sequence-specific readers for epigenetic DNA modifications on cytosine”

Columns and labels:
Experiment in all cases: DAPPL (digital affinity profiling via proximity ligation, sequencing); 10 mM Tris-HCl pH 7.5, 50 mM NaCl, 1 mM DTT, 4% glycerol, room temperature, 30 min; GST-TFs on glutathione beads, 16-mer random dsDNA library, 0.1% formaldehyde crosslink after washing; high values mean tight binding
FLI1 = molecular target: T1, FLI1 (Homo sapiens, UniProt Q01543 1-452); details: protein: recombinant; tags: N-terminal GST; dsDNA, one strand shown
T1 sequence: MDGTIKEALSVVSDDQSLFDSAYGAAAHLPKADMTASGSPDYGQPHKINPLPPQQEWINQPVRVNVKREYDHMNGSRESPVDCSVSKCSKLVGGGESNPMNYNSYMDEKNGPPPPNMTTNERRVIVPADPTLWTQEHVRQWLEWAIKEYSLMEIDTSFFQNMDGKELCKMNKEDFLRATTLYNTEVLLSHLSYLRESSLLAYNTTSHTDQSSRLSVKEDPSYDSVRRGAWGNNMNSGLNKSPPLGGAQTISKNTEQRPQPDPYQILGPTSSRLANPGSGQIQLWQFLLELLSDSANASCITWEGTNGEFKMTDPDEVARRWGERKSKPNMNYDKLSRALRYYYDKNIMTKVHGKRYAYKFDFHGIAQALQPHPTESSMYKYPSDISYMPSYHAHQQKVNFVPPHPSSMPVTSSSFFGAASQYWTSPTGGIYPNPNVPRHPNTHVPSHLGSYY
Method in brief: (§1)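 Each value of binding signal is a hexamer's read frequency for a factor divided by the same hexamer's frequency in the tag-only sample. Barcoded, bead-captured GST fusions of human transcription factors made in yeast were pooled with that sample and incubated with 200 nmole of a random double-stranded 16-mer DNA library in Tris/NaCl/DTT/glycerol buffer at room temperature for 30 min. Washing, 0.1% formaldehyde crosslinking, proximity ligation, PCR and Illumina NextSeq500 sequencing followed.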

ELK1 = molecular target: T2, ELK1 (Homo sapiens, UniProt P19419 1-428); details: protein: recombinant; tags: N-terminal GST; dsDNA, one strand shown
T2 sequence: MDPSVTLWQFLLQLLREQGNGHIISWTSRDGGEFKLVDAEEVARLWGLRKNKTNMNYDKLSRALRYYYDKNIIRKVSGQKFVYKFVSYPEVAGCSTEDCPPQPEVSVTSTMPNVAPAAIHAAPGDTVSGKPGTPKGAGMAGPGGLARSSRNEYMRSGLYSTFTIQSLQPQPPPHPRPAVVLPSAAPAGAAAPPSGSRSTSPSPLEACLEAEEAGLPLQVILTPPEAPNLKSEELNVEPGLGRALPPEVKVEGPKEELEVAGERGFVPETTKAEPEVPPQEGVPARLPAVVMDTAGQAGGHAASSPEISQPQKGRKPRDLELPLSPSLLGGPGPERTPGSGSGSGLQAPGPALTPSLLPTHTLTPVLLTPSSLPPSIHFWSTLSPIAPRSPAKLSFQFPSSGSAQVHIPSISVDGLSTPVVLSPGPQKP
Method in brief: as §1

GABPA = molecular target: T3, GABPA (Homo sapiens, UniProt Q06546 1-454); details: protein: recombinant; tags: N-terminal GST; dsDNA, one strand shown
T3 sequence: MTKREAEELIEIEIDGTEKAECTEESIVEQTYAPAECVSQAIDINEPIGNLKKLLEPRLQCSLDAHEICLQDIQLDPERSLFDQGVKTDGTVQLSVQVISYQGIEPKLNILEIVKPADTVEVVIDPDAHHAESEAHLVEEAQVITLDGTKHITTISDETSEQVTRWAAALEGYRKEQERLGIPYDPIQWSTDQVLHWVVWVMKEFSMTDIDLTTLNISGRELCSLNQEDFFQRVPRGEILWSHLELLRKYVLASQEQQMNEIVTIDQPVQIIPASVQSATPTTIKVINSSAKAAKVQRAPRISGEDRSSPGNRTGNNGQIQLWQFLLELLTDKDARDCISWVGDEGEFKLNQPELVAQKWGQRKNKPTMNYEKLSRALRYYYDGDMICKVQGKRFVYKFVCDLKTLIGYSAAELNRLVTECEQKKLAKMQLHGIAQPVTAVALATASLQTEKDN
Method in brief: as §1

ERG = molecular target: T4, ERG (Homo sapiens, UniProt P11308 1-479); details: protein: recombinant; tags: N-terminal GST; dsDNA, one strand shown
T4 sequence: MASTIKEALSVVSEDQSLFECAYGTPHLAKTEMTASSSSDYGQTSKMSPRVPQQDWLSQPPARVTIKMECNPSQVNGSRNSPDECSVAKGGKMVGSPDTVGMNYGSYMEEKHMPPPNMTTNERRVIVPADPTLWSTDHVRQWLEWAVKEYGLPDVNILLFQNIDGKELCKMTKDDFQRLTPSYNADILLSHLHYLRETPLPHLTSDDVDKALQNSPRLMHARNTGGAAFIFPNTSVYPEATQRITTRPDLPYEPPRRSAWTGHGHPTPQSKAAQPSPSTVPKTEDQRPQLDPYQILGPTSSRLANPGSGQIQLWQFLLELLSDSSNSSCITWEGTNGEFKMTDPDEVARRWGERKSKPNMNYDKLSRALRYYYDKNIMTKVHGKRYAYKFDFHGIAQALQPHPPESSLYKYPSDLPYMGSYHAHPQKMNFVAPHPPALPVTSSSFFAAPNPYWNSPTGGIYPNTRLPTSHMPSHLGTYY
Method in brief: as §1

ELF1 = ELF1 (Homo sapiens, UniProt P32519 1-619); details: protein: recombinant; tags: N-terminal GST; dsDNA, one strand shown
Method in brief: as §1

EHF = molecular target: T5, EHF (Homo sapiens, UniProt Q9NZC4 1-300); details: protein: recombinant; tags: N-terminal GST; dsDNA, one strand shown
T5 sequence: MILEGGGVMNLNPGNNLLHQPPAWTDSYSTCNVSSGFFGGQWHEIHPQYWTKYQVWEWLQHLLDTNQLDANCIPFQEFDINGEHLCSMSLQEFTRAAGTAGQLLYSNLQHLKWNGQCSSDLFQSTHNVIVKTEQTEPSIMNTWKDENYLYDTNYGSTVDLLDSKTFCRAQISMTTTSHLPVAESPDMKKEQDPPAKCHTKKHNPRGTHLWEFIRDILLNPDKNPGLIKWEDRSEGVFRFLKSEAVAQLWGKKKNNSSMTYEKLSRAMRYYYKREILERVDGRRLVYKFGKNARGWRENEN
Method in brief: as §1

SPI1 = SPI1 (Homo sapiens, UniProt P17947 1-270); details: protein: recombinant; tags: N-terminal GST; dsDNA, one strand shown
Method in brief: as §1

SPIB = SPIB (Homo sapiens, UniProt Q01892 1-262); details: protein: recombinant; tags: N-terminal GST; dsDNA, one strand shown
Method in brief: as §1

ELK3 = molecular target: T6, ELK3 (Homo sapiens, UniProt P41970 1-407); details: protein: recombinant; tags: N-terminal GST; dsDNA, one strand shown
T6 sequence: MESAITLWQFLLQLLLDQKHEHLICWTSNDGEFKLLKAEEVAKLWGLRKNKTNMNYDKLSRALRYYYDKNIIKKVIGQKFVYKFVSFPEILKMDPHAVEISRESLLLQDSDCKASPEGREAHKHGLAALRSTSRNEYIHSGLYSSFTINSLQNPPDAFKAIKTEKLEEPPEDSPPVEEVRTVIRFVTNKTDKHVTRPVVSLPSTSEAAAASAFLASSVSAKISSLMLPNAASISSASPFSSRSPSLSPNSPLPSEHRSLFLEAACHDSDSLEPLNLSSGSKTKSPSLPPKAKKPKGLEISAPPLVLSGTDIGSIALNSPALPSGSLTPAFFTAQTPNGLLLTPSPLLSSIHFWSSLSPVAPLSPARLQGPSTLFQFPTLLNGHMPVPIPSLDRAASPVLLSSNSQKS
Method in brief: as §1

FEV = molecular target: T7, FEV (Homo sapiens, UniProt Q99581 1-238); details: protein: recombinant; tags: N-terminal GST; dsDNA, one strand shown
T7 sequence: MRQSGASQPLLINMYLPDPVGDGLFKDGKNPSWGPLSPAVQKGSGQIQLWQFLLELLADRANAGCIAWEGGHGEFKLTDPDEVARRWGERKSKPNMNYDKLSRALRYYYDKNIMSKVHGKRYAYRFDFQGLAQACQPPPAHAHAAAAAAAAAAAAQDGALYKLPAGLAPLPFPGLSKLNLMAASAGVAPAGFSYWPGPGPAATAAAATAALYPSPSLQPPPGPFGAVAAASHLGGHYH
Method in brief: as §1

ETV5 = ETV5 (Homo sapiens, UniProt P41161 1-510); details: protein: recombinant; tags: N-terminal GST; dsDNA, one strand shown
Method in brief: as §1

HSF1 = HSF1 (Homo sapiens, UniProt Q00613 1-529); details: protein: recombinant; tags: N-terminal GST; chain copies: 3; dsDNA, one strand shown
Method in brief: as §1

SPIC = molecular target: T8, SPIC (Homo sapiens, UniProt Q8N5J4 1-248); details: protein: recombinant; tags: N-terminal GST; dsDNA, one strand shown
T8 sequence: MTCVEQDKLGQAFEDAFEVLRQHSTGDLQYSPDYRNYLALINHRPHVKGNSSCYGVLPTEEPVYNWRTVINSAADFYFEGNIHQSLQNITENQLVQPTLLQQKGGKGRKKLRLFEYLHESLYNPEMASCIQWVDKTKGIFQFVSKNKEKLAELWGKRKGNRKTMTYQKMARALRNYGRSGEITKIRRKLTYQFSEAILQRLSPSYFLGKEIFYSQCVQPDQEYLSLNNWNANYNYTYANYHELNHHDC
Method in brief: as §1

ELF4 = ELF4 (Homo sapiens, UniProt Q99607 1-663); details: protein: recombinant; tags: N-terminal GST; dsDNA, one strand shown
Method in brief: as §1

ELK4 = molecular target: T9, ELK4 (Homo sapiens, UniProt P28324-2 1-405); details: protein: recombinant; tags: N-terminal GST; dsDNA, one strand shown
T9 sequence: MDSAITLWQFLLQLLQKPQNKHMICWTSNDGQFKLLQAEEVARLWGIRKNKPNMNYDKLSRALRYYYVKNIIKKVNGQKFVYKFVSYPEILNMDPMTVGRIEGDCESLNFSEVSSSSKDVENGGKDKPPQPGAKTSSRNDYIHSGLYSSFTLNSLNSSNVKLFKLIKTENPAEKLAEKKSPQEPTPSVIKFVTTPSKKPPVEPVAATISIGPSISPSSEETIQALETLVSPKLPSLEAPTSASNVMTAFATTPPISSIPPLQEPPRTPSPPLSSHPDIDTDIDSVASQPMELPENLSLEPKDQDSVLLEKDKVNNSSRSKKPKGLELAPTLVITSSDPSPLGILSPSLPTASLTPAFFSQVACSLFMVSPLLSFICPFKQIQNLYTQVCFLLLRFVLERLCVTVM
Method in brief: as §1

ETV2 = molecular target: T10, ETV2 (Homo sapiens, UniProt O00321 1-342); details: protein: recombinant; tags: N-terminal GST; dsDNA, one strand shown
T10 sequence: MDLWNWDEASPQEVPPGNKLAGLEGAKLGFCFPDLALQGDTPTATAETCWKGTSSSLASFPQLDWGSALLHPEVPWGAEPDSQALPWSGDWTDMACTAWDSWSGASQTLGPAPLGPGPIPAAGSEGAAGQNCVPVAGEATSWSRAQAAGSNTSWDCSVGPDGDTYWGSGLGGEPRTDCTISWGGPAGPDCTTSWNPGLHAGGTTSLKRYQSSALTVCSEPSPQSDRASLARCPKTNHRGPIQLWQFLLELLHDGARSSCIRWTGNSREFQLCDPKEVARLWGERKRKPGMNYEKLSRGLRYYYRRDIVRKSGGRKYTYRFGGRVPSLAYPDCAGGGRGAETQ
Method in brief: as §1

ELF3 = molecular target: T11, ELF3 (Homo sapiens, UniProt P78545 1-371); details: protein: recombinant; tags: N-terminal GST; dsDNA, one strand shown
T11 sequence: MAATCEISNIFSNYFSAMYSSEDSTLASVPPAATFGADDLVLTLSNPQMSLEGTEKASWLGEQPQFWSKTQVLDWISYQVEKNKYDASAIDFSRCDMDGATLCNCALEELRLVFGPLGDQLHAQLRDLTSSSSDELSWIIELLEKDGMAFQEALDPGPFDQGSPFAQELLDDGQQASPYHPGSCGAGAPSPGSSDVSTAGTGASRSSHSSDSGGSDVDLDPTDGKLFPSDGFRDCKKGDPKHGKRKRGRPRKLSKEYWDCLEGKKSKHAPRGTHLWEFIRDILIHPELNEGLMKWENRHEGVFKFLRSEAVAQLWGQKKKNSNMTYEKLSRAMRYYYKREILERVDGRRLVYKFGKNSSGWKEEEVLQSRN
Method in brief: as §1

CRX = CRX (Homo sapiens, UniProt O43186 1-299); details: protein: recombinant; tags: N-terminal GST; dsDNA, one strand shown
Method in brief: as §1

ETV1 = ETV1 (Homo sapiens, UniProt P50549 1-477); details: protein: recombinant; tags: N-terminal GST; dsDNA, one strand shown
Method in brief: as §1

Chain of ETV5 (P41161 whole entry): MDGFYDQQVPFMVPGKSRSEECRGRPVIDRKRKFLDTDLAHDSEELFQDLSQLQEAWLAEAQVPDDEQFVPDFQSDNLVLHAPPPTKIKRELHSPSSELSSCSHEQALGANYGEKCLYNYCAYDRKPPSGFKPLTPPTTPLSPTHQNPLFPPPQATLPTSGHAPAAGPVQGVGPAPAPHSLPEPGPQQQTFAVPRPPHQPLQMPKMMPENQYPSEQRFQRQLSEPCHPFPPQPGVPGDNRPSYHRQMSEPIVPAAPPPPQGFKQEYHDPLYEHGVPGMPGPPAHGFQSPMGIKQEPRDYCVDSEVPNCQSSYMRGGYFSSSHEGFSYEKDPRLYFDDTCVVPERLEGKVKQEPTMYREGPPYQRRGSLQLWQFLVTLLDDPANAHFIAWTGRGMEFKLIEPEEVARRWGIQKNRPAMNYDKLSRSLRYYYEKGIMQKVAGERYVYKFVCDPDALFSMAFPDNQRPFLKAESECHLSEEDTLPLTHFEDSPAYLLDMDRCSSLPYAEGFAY
Chain of ELF1 (P32519 whole entry): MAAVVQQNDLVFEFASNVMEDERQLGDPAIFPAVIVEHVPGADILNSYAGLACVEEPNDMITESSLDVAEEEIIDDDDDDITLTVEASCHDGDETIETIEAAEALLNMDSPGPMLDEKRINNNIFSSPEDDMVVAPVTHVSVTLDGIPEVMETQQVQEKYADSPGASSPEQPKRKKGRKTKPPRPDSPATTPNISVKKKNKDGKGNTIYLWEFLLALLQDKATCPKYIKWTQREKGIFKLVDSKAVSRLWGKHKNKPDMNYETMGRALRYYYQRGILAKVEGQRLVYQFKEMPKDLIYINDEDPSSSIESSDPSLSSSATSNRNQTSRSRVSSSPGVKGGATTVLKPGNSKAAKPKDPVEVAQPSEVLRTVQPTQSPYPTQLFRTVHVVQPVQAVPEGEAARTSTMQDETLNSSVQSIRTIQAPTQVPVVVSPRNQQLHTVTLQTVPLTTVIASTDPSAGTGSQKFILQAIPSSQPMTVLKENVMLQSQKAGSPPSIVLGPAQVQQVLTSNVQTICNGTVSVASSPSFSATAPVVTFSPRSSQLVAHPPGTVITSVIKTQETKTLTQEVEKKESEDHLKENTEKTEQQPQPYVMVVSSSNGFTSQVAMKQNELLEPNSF
Chain of ELF4 (Q99607 whole entry): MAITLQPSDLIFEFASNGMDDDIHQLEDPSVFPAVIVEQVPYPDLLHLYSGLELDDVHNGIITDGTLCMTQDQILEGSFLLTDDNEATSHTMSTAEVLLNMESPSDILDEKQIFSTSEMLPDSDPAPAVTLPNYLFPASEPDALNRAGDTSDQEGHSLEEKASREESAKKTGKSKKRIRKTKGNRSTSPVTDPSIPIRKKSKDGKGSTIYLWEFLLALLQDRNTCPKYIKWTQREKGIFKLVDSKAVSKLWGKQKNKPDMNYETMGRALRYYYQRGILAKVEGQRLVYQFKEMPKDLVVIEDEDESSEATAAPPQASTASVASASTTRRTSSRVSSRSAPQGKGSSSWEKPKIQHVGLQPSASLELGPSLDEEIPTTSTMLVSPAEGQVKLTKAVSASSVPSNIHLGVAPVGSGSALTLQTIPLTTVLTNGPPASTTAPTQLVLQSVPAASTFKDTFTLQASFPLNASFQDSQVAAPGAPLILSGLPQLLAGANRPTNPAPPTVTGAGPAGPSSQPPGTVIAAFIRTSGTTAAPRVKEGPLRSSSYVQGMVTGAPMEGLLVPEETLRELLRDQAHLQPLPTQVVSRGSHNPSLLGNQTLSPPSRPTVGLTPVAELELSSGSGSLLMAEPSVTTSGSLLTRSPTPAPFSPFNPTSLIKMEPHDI
Chain of HSF1 (Q00613 whole entry): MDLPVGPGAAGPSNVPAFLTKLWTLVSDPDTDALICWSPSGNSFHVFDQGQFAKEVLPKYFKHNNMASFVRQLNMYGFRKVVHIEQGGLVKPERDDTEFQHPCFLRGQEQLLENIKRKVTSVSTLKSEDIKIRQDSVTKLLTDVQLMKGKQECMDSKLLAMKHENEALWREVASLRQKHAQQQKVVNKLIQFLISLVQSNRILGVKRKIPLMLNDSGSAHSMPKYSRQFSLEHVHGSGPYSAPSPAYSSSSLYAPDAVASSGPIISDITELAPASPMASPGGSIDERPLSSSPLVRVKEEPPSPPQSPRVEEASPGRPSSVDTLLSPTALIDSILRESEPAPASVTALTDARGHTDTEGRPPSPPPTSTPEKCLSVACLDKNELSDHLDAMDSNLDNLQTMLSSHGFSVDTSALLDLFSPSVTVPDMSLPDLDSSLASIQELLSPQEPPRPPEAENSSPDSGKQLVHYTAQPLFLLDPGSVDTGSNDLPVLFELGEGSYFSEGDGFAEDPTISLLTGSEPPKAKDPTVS
Chain of SPIB (Q01892 whole entry): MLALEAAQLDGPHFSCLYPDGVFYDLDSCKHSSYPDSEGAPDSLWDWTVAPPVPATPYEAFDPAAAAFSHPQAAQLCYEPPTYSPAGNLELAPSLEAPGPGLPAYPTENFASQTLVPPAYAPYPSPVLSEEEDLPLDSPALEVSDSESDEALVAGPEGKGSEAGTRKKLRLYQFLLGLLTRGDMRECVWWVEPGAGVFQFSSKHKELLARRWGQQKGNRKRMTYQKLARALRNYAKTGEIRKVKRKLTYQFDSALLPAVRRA
Chain of ETV1 (P50549 whole entry): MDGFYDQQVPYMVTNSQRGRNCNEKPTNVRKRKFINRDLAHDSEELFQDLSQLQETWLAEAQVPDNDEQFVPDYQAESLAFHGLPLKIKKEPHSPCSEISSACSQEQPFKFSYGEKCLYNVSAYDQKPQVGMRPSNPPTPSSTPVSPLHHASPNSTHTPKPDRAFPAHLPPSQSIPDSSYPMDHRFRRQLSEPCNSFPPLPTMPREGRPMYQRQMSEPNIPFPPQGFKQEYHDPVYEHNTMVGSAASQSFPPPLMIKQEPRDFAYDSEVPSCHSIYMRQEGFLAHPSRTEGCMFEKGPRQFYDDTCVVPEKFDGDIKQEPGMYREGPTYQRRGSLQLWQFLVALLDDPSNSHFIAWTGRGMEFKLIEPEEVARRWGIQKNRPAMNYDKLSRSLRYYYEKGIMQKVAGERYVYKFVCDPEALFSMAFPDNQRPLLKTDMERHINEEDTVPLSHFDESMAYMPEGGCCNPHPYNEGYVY
Chain of CRX (O43186 whole entry): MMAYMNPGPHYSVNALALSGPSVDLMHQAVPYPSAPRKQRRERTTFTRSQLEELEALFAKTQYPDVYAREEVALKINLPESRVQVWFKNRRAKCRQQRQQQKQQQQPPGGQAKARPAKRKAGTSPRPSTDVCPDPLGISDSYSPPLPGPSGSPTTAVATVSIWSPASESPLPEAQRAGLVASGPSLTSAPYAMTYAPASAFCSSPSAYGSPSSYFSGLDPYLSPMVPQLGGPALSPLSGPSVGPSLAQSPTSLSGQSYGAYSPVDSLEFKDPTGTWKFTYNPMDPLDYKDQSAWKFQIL

## ACCTAC
FLI1
  binding signal: 1.22 fold enrichment (6-mer frequency, TF over GST control)
ELK1
  binding signal: 1.2 fold enrichment (6-mer frequency, TF over GST control)
GABPA
  binding signal: 1.21 fold enrichment (6-mer frequency, TF over GST control)
ERG
  binding signal: 1.1 fold enrichment (6-mer frequency, TF over GST control)
ELF1
  binding signal: 1.27 fold enrichment (6-mer frequency, TF over GST control)
EHF
  binding signal: 1.21 fold enrichment (6-mer frequency, TF over GST control)
SPI1
  binding signal: 1.18 fold enrichment (6-mer frequency, TF over GST control)
SPIB
  binding signal: 1.23 fold enrichment (6-mer frequency, TF over GST control)
ELK3
  binding signal: 1.13 fold enrichment (6-mer frequency, TF over GST control)
FEV
  binding signal: 1.17 fold enrichment (6-mer frequency, TF over GST control)
ETV5
  binding signal: 1.13 fold enrichment (6-mer frequency, TF over GST control)
HSF1
  binding signal: 1.07 fold enrichment (6-mer frequency, TF over GST control)
SPIC
  binding signal: 1.13 fold enrichment (6-mer frequency, TF over GST control)
ELF4
  binding signal: 1.24 fold enrichment (6-mer frequency, TF over GST control)
ELK4
  binding signal: 1.22 fold enrichment (6-mer frequency, TF over GST control)
ETV2
  binding signal: 1.23 fold enrichment (6-mer frequency, TF over GST control)
ELF3
  binding signal: 1.29 fold enrichment (6-mer frequency, TF over GST control)
CRX
  binding signal: 1.02 fold enrichment (6-mer frequency, TF over GST control)
ETV1
  binding signal: 1.23 fold enrichment (6-mer frequency, TF over GST control)
